SARS PLP yeast: SARS-CoV PLP inhibition in yeast | S. cerevisiae expressing SARS-CoV PLpro, growth rescue | Potency, µM (series often up to 32.9 µM), inactives show top-dose activity, positive = growth rescue, usual class: activators | 0.19% of 330,000 active | AID 485353; further: 0% is about no effect; nearly all actives have a fitted effect of over 55% in size
Pf growth 48h: inhibits P. falciparum growth in the first generation, 48 h; P. falciparum luciferase growth in erythrocytes, 48 h; Potency, µM (series often up to 28.7 µM), without a hit: at the top dose activity change, negative = inhibition, hits mostly inhibitors; 5.9% of 310,000 active; active means well fitted inhibition curve with a large enough effect; inconclusive means small, poorly fitted or top-dose-only effect, or another doubt; inactive means no such curve, though single readings can be large or run the other way; further: on the % scale 0 is the no-effect control and ±100 the full control effect
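Parasite viability was followed by luminescence of a genomically integrated firefly luciferase. Cultures held 0.1% parasitemia at 2% hematocrit (final), incubated under 5% CO2 at 37 C.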
Pf growth 96h: P. falciparum growth inhibition at 96 hours | P. falciparum luciferase reporter growth, 96 h | Potency, µM (series often up to 28.7 µM), inactives show top-dose activity change, negative = inhibition, actives largely listed as inhibitors | 6.9% of 320,000 active; active means well fitted inhibition curve with a large enough effect; inconclusive means small, poorly fitted or top-dose-only effect, or another doubt; inactive means no such curve, though single readings can be large or run the other way; further: on the % scale 0 is the no-effect control and ±100 the full control effect
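Delayed-death screen, second-generation endpoint: infected erythrocytes, 2% hematocrit, 0.05% parasitemia final; 96 hours at 37 C, 5% CO2; luciferase detection reagent; luminescence decrease equals reduced growth.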
NS1 inh: blocks influenza NS1 protein function | Potency, µM (series often up to 46.1 µM), for inactives: at the highest dose activity, positive = more growth | 0.4% of 270,000 active | AID 2326; further: actives are rising curves; nearly all actives have a fitted effect of over 50% in size
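OD600 was taken as the measure of yeast growth restored by compound in an NS1-expressing S. cerevisiae strain. Cells had been washed out of glucose medium and diluted 1:100 into galactose -URA medium, pH 6.0.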
The depositor's hits bear a star; ? = inconclusive; . = no result given; [ ] = another dose, or the depositor's remark. This is a sample that favours compounds with a hit; in the whole collection about 10% have one here. Unless noted, the call rests on the fitted dose curve. Potency means the concentration at half of the fitted maximal effect.

SMILES	SARS PLP yeast	Pf growth 48h	Pf growth 96h	NS1 inh
O=C(NCCC(=O)N1CCN(S(=O)(=O)c2ccc(Cl)cc2)CC1)Nc1ccccc1	-4%	?	?	.
Cn1c(=O)c2c(nc(SCCOc3ccc4ccc(=O)oc4c3)n2C)n(C)c1=O	10%	9%	13µM*	-2%
Cn1c(C(=O)N2CCN(c3cccc(C(F)(F)F)c3)CC2)cc2sccc21	-3%	4%	9.3µM*	-71%
CSc1cccc(NC(=O)CCNS(=O)(=O)c2ccc3[nH]c(=O)oc3c2)c1	1%	14%	?	-11%
C=CCn1c(SCC(=O)Nc2ccc(NC(=O)c3ccco3)c(OC)c2)nnc1-c1ccncc1	-3%	13µM*	?	?
COc1ccc(O)c(/C=N/NC(=O)c2ccc(OCc3cccc(Br)c3)cc2)c1	-4%	1.7µM*	11%	2%
C/C(N)=C(/C#N)C(=O)CSc1nnc(Nc2cccc(C)c2C)s1	2%	?	17%	4%
Cc1ccc2nc(C)c3c(c2c1)N(c1ccc(F)cc1)CC3	0%	?	13µM*	-57%
CCOC(=O)C1=NNC(C(=O)c2ccccc2)C1c1ccc(C)cc1 (stereo not drawn)	0%	1.7µM*	2.1µM*	7%
CC(C)(C)n1nnnc1C(c1cccc(C#N)c1)N1CCC(Cc2ccccc2)CC1 (stereo not drawn)	2%	2.6µM*	.	-8%
CCn1c(SCC(=O)NCc2ccco2)nc2ccccc2c1=O	-1%	-7%	7%	0%
C/C(=N\OC(=O)Nc1ccccc1)c1cnn(-c2cc(C(F)(F)F)cc(C)n2)c1C	-3%	-16%	25%	0%
COc1ccccc1NC(=O)c1ccc2c(O)c(S(=O)(=O)c3ccccc3)c(=O)[nH]c2c1	-4%	26%	12µM*	12%
CCOc1ccccc1CNS(=O)(=O)c1cnc[nH]1	-8%	19%	?	2%
CCOC(=O)C1CCCN(CC(=O)Nc2ccc(C(=O)Nc3ccccc3OC)cc2)C1 (stereo not drawn)	-1%	12µM*	?	.
CCOC(=O)c1c(C)[nH]c(C(=O)OCC(=O)N(CC(C)C)c2c(N)n(Cc3ccccc3)c(=O)[nH]c2=O)c1C	.	?	-1%	.
Cc1ccc(NCc2ccc(O)c3ncccc23)cc1	-5%	-17%	16%	-52%
CCOc1ccc2ccccc2c1CNCCc1ccc(S(N)(=O)=O)cc1	5%	12µM*	?	2%
COc1ccc(OCC(=O)Nc2ccc3c(c2)nc(CCN2CCN(C)CC2)n3C)cc1	0%	-3%	?	-3%
CCC(CC)C(=O)c1c[nH]c(C(=O)NCCCN2CCOCC2)c1	2%	7%	67%	-1%
Cc1cccc(C)c1NC(=O)[C@H](C)N	.	-12%[12.8 µM]	-20%[12.8 µM]	.
COc1ccc(Cn2c(SCc3ccc(C)cc3)nc3cc(OC)c(OC)cc3c2=N)cc1Cl	-29%	1.7µM*	2.3µM*	?
O=C(CCS(=O)(=O)c1ccc(Br)cc1)NC1CCCCCC1	13%	-5%	12µM*	-4%
C(=N\N1CCN(Cc2ccccc2)CC1)/c1cccnc1	-1%	33%	6.6µM*	29%
COc1ccc(C(=O)COC(=O)Cn2cnc3ccccc3c2=O)c(OC)c1	5%	12%	17%	.
SMILES	SARS PLP yeast	Pf growth 48h	Pf growth 96h	NS1 inh
CCNC(=O)c1cc(S(=O)(=O)N2CCSCC2)ccc1OC	-4%	-1%	?	12%
CN(Cc1ccccn1)C(=O)C1CCC(=O)N(Cc2cccc(C(F)(F)F)c2)C1 (stereo not drawn)	-3%	-1%	?	-1%
O=C(C1CCCN(S(=O)(=O)c2cccc3nsnc23)C1)N1CCN(c2ccccn2)CC1 (stereo not drawn)	-3%	12µM*	67%	-21%
Cc1ccc(C)n1-c1ccc(-c2nnco2)cc1	-2%	-6%	12µM*	5%
Cc1ccc(C(c2cc(Cl)c3cccnc3c2O)N2CCN(C)CC2)cc1 (stereo not drawn)	.	4.1µM*	?	-98%
CS(=O)(=O)NCc1ccccc1Br	1%	44%	42%	.
CC[N+](C)(C)Cc1ccccc1Br	-5%	?	3.2µM*	5%
COc1ccc(-c2cc(C)no2)cc1S(=O)(=O)N1CCOc2ccc(C)cc21	-2%	?	2%	3%
Cc1ccc2c(COC(=O)CNS(=O)(=O)c3ccccc3)cc(=O)oc2c1	-6%	.	.	.
Cc1ccc(-c2csc(N(C)C(=O)c3c(C)nn(-c4ccccc4)c3Cl)n2)cc1	-2%	12µM*	?	21%

High-throughput results deposited in PubChem by National Center for Advancing Translational Sciences (NCATS).
